Where “and” joins values, the source holds several entries; their conditions need not be identical. Equal entries are not always repeated. The source holds several records for some structures; these can differ, active in one and inactive in another. Calls of active or inactive are those of the source. How the source made its calls: active means hit-call score of the fitted dose curve at least 0.9, where 1 is the maximum; inactive means score below 0.9.

Broadly, the AC50 is the concentration at which the activity in the assay is half-maximal.

Read-out in this assay: Interleukin-1 alpha (IL1a), IL1A (gene 3552)
In words: BSK_BF4T_IL1a: BioMAP Diversity Plus: BF4T Assay for Interleukin-1 alpha (IL1a) Biomarker Activity (AID 2284264). The note with it: primary human bronchial epithelial cells with fibroblasts. How it is done: BSK_BF4T is a cell-based, multiplexed-readout assay that uses bronchial epithelial cells and dermal fibroblasts, a human vascular primary cell, with measurements taken at 24 hours after chemical dosing in a microplate: 96-well plate.BSK_BF4T_IL1a is an assay component measured in the BSK_BF4T assay. It measures IL-1a antibody related to regulation of gene expression using ELISA technology.Data from the assay component BSK_BF4T_IL1a was analyzed at the endpoint, BSK_BF4T_IL1a, in the positive analysis fitting direction relative to DMSO as the negative control and baseline of activity. Using a type of binding reporter, gain or loss-of-signal activity can be used to understand protein changes. To generalize the intended target to other relatable targets, this assay endpoint is annotated to the 'cytokine' intended target family, where the subfamily is 'interleukins'.
The levels of cell surface (or secreted, indicated by the prefix "s") biomarker endpoints were measured by ELISA. Overt cytotoxicity to cells in confluent adherent cultures (all systems other than the BT system) was assessed by measuring total protein levels using sulforhodamine B (SRB) staining in parallel cultures at the time of biomarker measurements, indicated as SRB endpoints. For proliferation assays for adherent cell types, individual cell types are cultured at sub-confluence and relative cell numbers quantified by SRB staining at time points optimized for each system (48 h: 3C and CASM3C systems; 72 h: BT and HDF3CGF systems; 96 h: SAg system). SRB was performed by staining cells with 0.1% SRB after fixation with 10% TCA and reading wells at 560 nm.Viability and proliferation of PBMC (T cells) was quantified by Alamar Blue reduction for the SAg and BT systems. For PBMC viability (referred to as PBMC Cytotoxicity within the assay endpoint names), cells were plated (75,000/well in a 96-well plate) and then chemical samples added for 1 h before addition of activators, SEB and TSST-1 (20 ng/mL final concentration each). Cells were incubated for 90 h. Then, Alamar Blue (20 uL/well) (Invitrogen, Cat DAL1100) was added for 6 h, and the plates were read with a fluorescence microplate reader at 546/580 nm (excitation/emission). For PBMC proliferation, cells were plated and activated as above but incubated for only 16 h prior to addition of Alamar Blue. Plates were read after 6 h.
`C=CC(=O)OCC(F)(F)C(F)(F)C(F)(F)C(F)(F)COC(=O)C=C`: the AC50 is 30 µM (active) and 46.8 µM (active). With `OCC(F)(F)C(F)(F)C(F)(F)C(F)F`, the outcome was inactive. For the compound `COC(=O)CCC(F)(F)C(F)(F)C(F)(F)C(F)(F)F`, the result was inactive.

On to `O=C(O)C(F)(F)C(F)(F)F`, for which the result was inactive. The same measure, in the same setting: the result for `C=CC(F)(F)C(F)(F)C(F)(F)C(F)(F)C(F)(F)C(F)(F)C(F)(F)C(F)(F)F` reads “inactive”. On the same count and under the same terms, the result for `O=C(O)C=C(C(F)(F)F)C(F)(F)F` reads “inactive”; that for `FC(F)(F)C(F)(F)C(F)(F)C(F)(F)C(F)(F)C(F)(F)C(F)(F)C(F)(F)F`, “inactive”. For the compound `O=S(=O)(OCC(F)F)C(F)(F)F`, the outcome was inactive. Turning to `FC(F)(F)C(F)(F)C(F)(F)C(F)(F)C(F)(F)C(F)(F)C(F)(F)C(F)(F)CCS`, the outcome was inactive. For the compound `O=C(O)C(F)(F)C(F)(F)OC(F)(F)F`, the outcome was inactive.

On to `O=C(Cl)C(F)(F)C(F)(F)C(F)(F)C(F)(F)C(F)(F)C(F)(F)C(F)(F)C(F)(F)F`, for which the AC50 is 45.4 µM (active) and 45.6 µM (active) and 56.8 µM (active). For `C=CC(=O)OCC(F)(F)C(F)(F)C(F)(F)C(F)(F)C(F)(F)C(F)(F)C(F)(F)F`, the result was inactive. Same read-out and setting: under `FC(F)(F)C(F)(F)CNCC(F)(F)C(F)(F)F` stands “inactive”; under `FC(F)(F)C(F)(F)C(F)(F)C(F)(F)CCI`, “inactive”. Take `FC(F)(F)C(F)(F)C(F)(F)C(F)(F)C(F)(F)C(F)(F)CCS`: the AC50 is 10.9 µM (active) and the outcome was inactive.

Take `OCC(F)(F)C(F)(F)C(F)(F)C(F)(F)C(F)(F)C(F)(F)F`: the result was inactive.

With `FC(F)(F)C(F)(F)C(F)(F)CI`, the outcome was inactive. On the same count and under the same terms, under `N=C(N)C(F)(F)C(F)(F)C(F)(F)C(F)(F)C(F)(F)C(F)(F)C(F)(F)F` stands “inactive”; under `FC(F)(F)C(F)(F)C(F)(F)C(F)(F)C(F)(F)CCI`, “inactive”; under `O=P(O)(O)OCCC(F)(F)C(F)(F)C(F)(F)C(F)(F)C(F)(F)C(F)(F)F`, “inactive”. Turning to `O=C(O)C(F)(F)C(F)(F)C(F)F`, the result was inactive. Still for that read-out and setting: the result for `C=C(C)C(=O)OCC(F)(F)C(F)(F)C(F)(F)C(F)(F)C(F)(F)C(F)(F)C(F)(F)F` reads “inactive”; that for `FC(F)(Br)C(F)(F)C(F)(F)C(F)(F)C(F)(F)C(F)(F)Br`, “inactive”. Same read-out and setting: the result for `CCO[Si](CCC(F)(F)C(F)(F)C(F)(F)C(F)(F)C(F)(F)C(F)(F)F)(OCC)OCC` reads “inactive”; that for `Cc1ccc(S(=O)(=O)OCC(F)(F)C(F)(F)C(F)(F)C(F)(F)C(F)(F)C(F)F)cc1`, “inactive”. `C=C(C)C(=O)OCCC(F)(F)C(F)(F)C(F)(F)C(F)(F)C(F)(C(F)(F)F)C(F)(F)F`: the outcome was inactive.

Turning to `OCCCC(F)(F)C(F)(F)C(F)(F)F`, the result was inactive. As to `C=C(C)C(=O)OCC(F)(F)C(F)(F)C(F)(F)F`, the result was inactive.

Regarding `FC1CC(F)(F)C(F)(F)C1(F)F` (stereo not given), the result was inactive. `O=C(CC(=O)C(F)(F)C(F)(F)F)C(F)(F)F`: the outcome was inactive. As for `O=S(=O)(OCCOC(F)(F)F)C(F)(F)F`, the result was inactive. The same measure, in the same setting: under `CCCCCCCCC(F)(F)C(F)(F)C(F)(F)C(F)(F)C(F)(F)C(F)(F)F` stands “inactive”.

As to `O=C(O)C(F)(F)C(F)(F)C(F)(F)C(F)(F)C(F)(F)C(F)(F)C(F)(F)C(F)(F)Cl`, the AC50 is 45.2 µM (active) and 44 µM (active). Regarding `NC(=O)C(F)(F)C(F)(F)C(F)(F)C(F)(F)F`, the result was inactive.

`OCC(F)(F)C(F)(F)C(F)(F)C(F)(F)C(F)(F)C(F)F`: the result was inactive. Still for that read-out and setting: the result for `O=C(O)C(F)(F)C(F)(F)C(F)(F)C(F)(F)F` reads “inactive”; that for `O=C(O)C(F)(OC(F)(F)C(F)(OC(F)(F)C(F)(F)C(F)(F)F)C(F)(F)F)C(F)(F)F` (stereo not given), “inactive”; that for `FC(F)(F)C(F)(F)C(F)(F)C(F)(F)C(F)(F)C(F)(F)C(F)(F)Br`, “inactive”.

As to `CC(C)(C)C(=O)CC(=O)C(F)(F)C(F)(F)C(F)(F)F`, the result was inactive.

The record behind these values is PubChem BioAssay (EPA / NIEHS).
